Test results: PubChem BioAssay AID1259343 (VanderVen Lab, College of Veterinary Medicine, Cornell …, 2017)
In all, about 6,200 compounds went through this assay and about 2,900 (47%) were called active. So high a share suggests a set chosen from earlier hits. This is one part of the list. Values without a mark were called inactive. No stated cut-off is given here; in the data, active means inhibition above about 50%; inactive means the rest.

Assay: Mycobacterium tuberculosis growth inhibition, primary screen (AID 1259343)
Conditions: inhibition: at 10 µM, stronger effect = higher value; outcome: 10 uM
Molecule `Cc1cc(NCCN(C)C)n2nc(C(F)(F)F)c(-c3ccccc3)c2n1` has an inhibition of 45%. `CC(=O)c1ccc(-c2ccc(Br)s2)cc1` gave an inhibition of 37%. For `CC(C)c1cc(=O)[nH]c(-n2nc(-c3cccs3)cc2NC(=O)c2cccc(F)c2)n1`, the inhibition was 99.2% (active). In the case of `Cc1ccc(CC(=O)C(C#N)c2nc3sc(C)c(C)c3c(=O)[nH]2)cc1` (configuration not stated), the inhibition is reported as 37.3%. In the case of `CCc1ccccc1Nc1nnc(SCC(=O)NC(C)C)s1`, the inhibition is reported as 102% (active). In the case of `CCCCN(C)S(=O)(=O)c1ccc(NC(=O)c2ccc(OC)nc2)cc1`, the inhibition is reported as 88% (active). With `COc1ccc(-n2ccnc2CN2CCc3c([nH]c4ccccc34)C2c2ccccn2)cc1` (configuration not stated) the inhibition was “inactive”. With `Cc1ccccc1CCC1CCCN(Cc2nnc(-c3ccco3)o2)C1` (configuration not stated) the inhibition was 2.39%. `CCCCCCCOc1ccc(C(C)=NOC)cc1` gave an inhibition of 41.4%. For `Cc1nc2sc3c(c2c(=O)o1)CCCCC3`, the inhibition was 102% (active). With `N#Cc1ccc(C(=O)Nc2ccccc2N2CCCCCC2)cc1` the inhibition was 39.7%. With `COC(=O)c1ccc(CSC(=S)N(C)C)cc1` the inhibition was 82.1% (active). In the case of `O=S(=O)(Nc1ccccc1Br)c1ccc(Br)s1`, the inhibition is reported as 83.3% (active). With `Cc1cc(=O)[nH]c(-n2nc(C)cc2NC(=O)Cc2cccs2)n1` the inhibition was 101% (active). For `CCOC(=O)c1c(C)c(C(=O)NC2CC(C)CC(C)(C)C2)c(C)n1CC` (configuration not stated), the inhibition was 93.8% (active). With `S=C(Nc1cccc(I)c1)NC1CCCCC1` the inhibition was 93.2% (active). With `COc1ccc2c(Cl)c(C(=O)n3cnc4ccccc43)sc2c1` the inhibition was 94.7% (active). In the case of `COc1cccc(CNC(=O)N(C)Cc2ccc(C(C)C)cc2)c1`, the inhibition is reported as 85.7% (active). With `N#CC(c1ccccc1)c1cnn(-c2ccccc2)c(=O)c1Cl` (configuration not stated) the inhibition was 101% (active). `Cc1ccc(-c2c(N)n[nH]c2C(F)(F)F)cc1` showed an inhibition of 32%. For `CC1CCCC(C)N1CCNc1ccc2c(-c3ccc(F)cc3)noc2n1` (configuration not stated), the inhibition was 47.2%. `CN(Cc1ccco1)C(=O)c1cnc(-c2ccc3c(c2)OCO3)nc1Nc1ccccc1` gave an inhibition of 47.5%. With `CC(NC(=O)c1ccc(-c2cccc(Cl)c2)s1)C(C)(C)C` (configuration not stated) the inhibition was 50% (active). Work on `C#CCCC(C#N)(C#N)c1ncc(-c2ccc(OC)cc2)cn1` yielded an inhibition of 43%. In the case of `CCc1nc2ccc(C(=O)NCCOc3ccc(OC)cc3)cn2c1N(C=O)Cc1ccc(OC)cc1`, the inhibition is reported as 47%. Work on `CN(C)c1ccc(CN(C)S(=O)(=O)Cc2ccccc2)cc1` yielded an inhibition of 30.6%. In the case of `CC(C)CCC(=O)C(C#N)c1nnc(-c2ccccc2)n1C` (configuration not stated), the inhibition is reported as 85.2% (active). With `O=C(CCl)Nc1ccc(N2CCCCCC2)cc1` the inhibition was 21.1%. `O=c1[nH]nc(-c2ccccc2O)n1-c1ccc(Br)cc1` showed an inhibition of -5.57%. For `O=S1(=O)C(c2ccccc2)=CC1c1ccccc1` (configuration not stated), the inhibition was 49.3%. Work on `O=C(Nc1ccc(CNS(=O)(=O)c2c(Cl)cccc2Cl)cc1)C1CC1` yielded an inhibition of 27.6%. `CCOc1cc(C(=O)Nc2cc(C)nn2-c2nc(C)c(CC)c(=O)[nH]2)cc(OCC)c1OCC` showed an inhibition of -22.4%. In the case of `CC(C)c1nc(Cn2ccnc2-c2ccc(C3CCCCO3)s2)no1` (configuration not stated), the inhibition is reported as -7.76%. For `O=C1CSC2=NCN(c3ccc(I)cc3)CN12`, the inhibition was 63.4% (active). With `COCCCNc1nccc2[nH]c(-c3cccc(C(C)C)c3)nc12` the inhibition was 78.4% (active). With `CC(=O)N[C@H]1CCN(CC(=O)Nc2ccc(Cl)c(C)c2)C1` the inhibition was 33.5%. With `CN(C)c1cccc(Nc2nccc3c2cc(-c2ccccc2)n3C)c1` the inhibition was 74.6% (active). In the case of `CCOc1ccc(OCCOc2cccc(C(F)(F)F)c2)cc1`, the inhibition is reported as 84.9% (active). Work on `N#Cc1ccccc1CNc1ccc(Br)cc1F` yielded an inhibition of -19.6%. `COc1ccc2c(=O)c(Oc3ccc(Cl)cc3)coc2c1` showed an inhibition of 0.4%. For `Cc1ccn(C(=O)Cc2csc(-c3ccccn3)n2)c(=NC2CCCCC2)c1`, the inhibition was -7.81%. `O=C(Nc1ccc(Cl)cc1)N1CCC1c1ccccc1F` (configuration not stated) gave an inhibition of -6.67%. With `Cc1cc(OCC2CN(C(=O)Cc3ccc4c(c3)OCO4)CCO2)ccc1Cl` (configuration not stated) the inhibition was 65.7% (active). With `CCCc1cc(=O)[nH]c(-n2nc(C)cc2NC(=O)c2ccc(Br)cc2)n1` the inhibition was 99.8% (active). In the case of `CSc1ccc(-c2csc(N)n2)cc1`, the inhibition is reported as 8.66%. For `CCc1nc2sc3c(NCCN(C)C)ncnc3c2c2c1CCCC2`, the inhibition was 47.1%. `Cc1nc2cc(NC(=O)C(C)Oc3ccc(Cl)cc3)ccc2o1` (configuration not stated) gave an inhibition of -4.42%. For `CCc1ccc(-c2ccc(=O)n(Cc3ccccc3C)n2)cc1`, the inhibition was 14.8%. For `CCCC(C)NC(=O)c1cc(Cl)c[nH]1` (configuration not stated), the inhibition was 10.3%. In the case of `COC(=O)C1=C(C)N(C)C(=O)C12c1ccccc1-c1oc(N)nc12` (configuration not stated), the inhibition is reported as 58.3% (active). With `Nc1c(C(=O)CCC(=O)O)oc2ccc(Br)cc12` the inhibition was 68% (active). For `CN(CC(O)c1ccccc1F)C(c1ccccc1)c1ccccc1` (configuration not stated), the inhibition was -46%.
